Experimental data from PubChem BioAssay (NCATS).
Inconclusive results are not listed. The source made the active and inactive calls. Calls come from the whole dose curve; as a rule, active = well fitted curve in the direction sought with a large enough effect; inconclusive = small, poorly fitted or top-dose-only effect, or another doubt; inactive = no such curve, though single readings can be large; an effect the other way counts as inactive or inconclusive.

Tests used:
[1] = Quantitative High-Throughput drug screen in 47 multiple myeloma cell lines against the NCATS MIPE library collection: Karpas417_ECACC cell viability assay (AID 1918961); conditions: Karpas417 myeloma viability, CellTiter-Glo ATP luminescence, 48 h; viability (% of DMSO): at 45.8 µM (top of the series)
Summary of the method: (§1)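 We plated 500 myeloma cells per well, pinned in MIPE 4.0 compounds, and incubated for 48 hours at 37C. ATP was then quantified with CellTiter-Glo, with DMSO and media-only wells defining 100% and 0%.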

[2] = Quantitative High-Throughput drug screen in 47 multiple myeloma cell lines against the NCATS MIPE library collection: JIM3_ECACC cell viability assay (AID 1918963; note: nearly all actives have a fitted effect of over 35% in size)
Summary of the method: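 Primary qHTS used for cherry-picking: cells at 500/well, library compounds for 48 h (37C, 5% CO2), luminescent ATP assay.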

[3] = Quantitative High-Throughput drug screen in 47 multiple myeloma cell lines against the NCATS MIPE library collection: JIM1_ECACC cell viability assay (AID 1918964)
Summary of the method: as §1

[4] = Quantitative High-Throughput drug screen in 47 multiple myeloma cell lines against the NCATS MIPE library collection: INA6_PLB cell viability assay (AID 1918965; note: nearly all actives have a fitted effect of over 55% in size)
Summary of the method: as §1

[5] = Quantitative High-Throughput drug screen in 47 multiple myeloma cell lines against the NCATS MIPE library collection: JJN3_DSMZ cell viability assay (AID 1918966; note: nearly all actives have a fitted effect of over 50% in size)
Summary of the method: as §1

[6] = Quantitative High-Throughput drug screen in 47 multiple myeloma cell lines against the NCATS MIPE library collection: H1112_PLB cell viability assay (AID 1918967; note: nearly all actives have a fitted effect of over 30% in size)
Summary of the method: as §1

[7] = Quantitative High-Throughput drug screen in 47 multiple myeloma cell lines against the NCATS MIPE library collection: Karpas25_ECACC cell viability assay (AID 1918968; note: nearly all actives have a fitted effect of over 35% in size)
Summary of the method: as §1

[8] = Quantitative High-Throughput drug screen in 47 multiple myeloma cell lines against the NCATS MIPE library collection: KMS12BM_JCRB cell viability assay (AID 1918971); note: nearly all actives have a fitted effect of over 35% in size
Summary of the method: (§2)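 Approved and investigational drugs from MIPE 4.0 were added by pin tool to 500 cells per well. After 48 hours at 37C, ATP-based CellTiter-Glo luminescence indicated remaining viability.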

[9] = Quantitative High-Throughput drug screen in 47 multiple myeloma cell lines against the NCATS MIPE library collection: KMS12PE_JCRB cell viability assay (AID 1918972); note: nearly all actives have a fitted effect of over 30% in size
Summary of the method: as §1

[10] = Quantitative High-Throughput drug screen in 47 multiple myeloma cell lines against the NCATS MIPE library collection: KMS20_JCRB cell viability assay (AID 1918973); note: nearly all actives have a fitted effect of over 45% in size
Summary of the method: as §1

[11] = Quantitative High-Throughput drug screen in 47 multiple myeloma cell lines against the NCATS MIPE library collection: KMS21BM_JCRB cell viability assay (AID 1918974); conditions: ATP luminescence, 48 h; viability: at 45.8 µM (top of the series)
Summary of the method: as §1

[12] = Quantitative High-Throughput drug screen in 47 multiple myeloma cell lines against the NCATS MIPE library collection: NCIH929_DSMZ cell viability assay (AID 1918978); note: nearly all actives have a fitted effect of over 35% in size
Summary of the method: (§3)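 Plated at 500 cells per well, myeloma lines received MIPE 4.0 compounds by pin tool. Following 48 h culture at 37 °C, CellTiter-Glo luminescence gave viability relative to DMSO and media-only controls.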

[13] = Quantitative High-Throughput drug screen in 47 multiple myeloma cell lines against the NCATS MIPE library collection: KMS27_JCRB cell viability assay (AID 1918970); conditions: KMS27 myeloma cells, CellTiter-Glo ATP viability, 48 h; viability (% of DMSO): at 45.8 µM (top of the series); note: nearly all actives have a fitted effect of over 30% in size
Summary of the method: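 Myeloma cells (500 per well) were exposed to MIPE 4.0 compounds for 48 h at 37 °C, 5% CO2; viability was read as ATP luminescence with CellTiter-Glo, normalized to DMSO-only (100%) and media-only (0%) wells.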

[14] = Quantitative High-Throughput drug screen in 47 multiple myeloma cell lines against the NCATS MIPE library collection: KMS26_JCRB cell viability assay (AID 1918975); note: nearly all actives have a fitted effect of over 45% in size
Summary of the method: as §2

[15] = Quantitative High-Throughput drug screen in 47 multiple myeloma cell lines against the NCATS MIPE library collection: MOLP8_DSMZ cell viability assay (AID 1918977); note: nearly all actives have a fitted effect of over 45% in size
Summary of the method: as §3

[16] = Quantitative High-Throughput drug screen in 47 multiple myeloma cell lines against the NCATS MIPE library collection: OCIMY1_PLB cell viability assay (AID 1918979); note: nearly all actives have a fitted effect of over 35% in size
Summary of the method: as §3

[17] = Quantitative High-Throughput drug screen in 47 multiple myeloma cell lines against the NCATS MIPE library collection: MMM1_PLB cell viability assay (AID 1918976); note: nearly all actives have a fitted effect of over 35% in size
Summary of the method: as §3

[18] = Quantitative High-Throughput drug screen in 47 multiple myeloma cell lines against the NCATS MIPE library collection: MM1S_ATCC cell viability assay (AID 1918980); note: nearly all actives have a fitted effect of over 45% in size
Summary of the method: as §3

[19] = Quantitative High-Throughput drug screen in 47 multiple myeloma cell lines against the NCATS MIPE library collection: MM1R_ATCC cell viability assay (AID 1918981); note: nearly all actives have a fitted effect of over 35% in size
Summary of the method: as §3
Potency is the fitted concentration of half-maximal effect.

O=C(Nc1nnc(-c2ccco2)o1)c1cc(-c2ccccc2)nc2ccccc12
active: Potency [1] 23.5 µM | Potency [2] 18.7 µM | Potency [3] 18.7 µM | Potency [4] 16.6 µM | Potency [5] 20.9 µM | Potency [6] 18.7 µM | Potency [7] 18.7 µM | Potency [8] 23.5 µM | Potency [9] 18.7 µM | Potency [10] 16.6 µM | Potency [11] 23.5 µM | Potency [12] 18.7 µM

Cc1cc(O)c2c(c1)C(=O)c1cccc(O)c1C2=O
active: viability (% of DMSO) [1] 136%
inactive: Potency [2] | Potency [4] | Potency [5] | Potency [6] | Potency [7] | Potency [13] | Potency [14] | Potency [15] | Potency [16]

CCOC(=O)N1CCN([N+]([O-])=NOc2ccc([N+](=O)[O-])cc2C#N)CC1
active: Potency [1] 0.0662 µM | Potency [2] 1.05 µM | Potency [4] 1.18 µM | Potency [5] 0.418 µM | Potency [6] 0.526 µM | Potency [7] 0.743 µM | Potency [13] 0.372 µM | Potency [8] 1.48 µM | Potency [9] 0.833 µM | Potency [14] 0.935 µM | Potency [17] 0.526 µM | Potency [12] 2.96 µM | Potency [18] 1.32 µM | Potency [19] 1.32 µM

O=C(CN1C(=O)C2(CCCC2)NC[C@H]1c1cc(F)cc(F)c1)Nc1ccc2c(c1)C[C@@]1(C2)C(=O)Nc2ncccc21
inactive: Potency [1] | Potency [2] | Potency [4] | Potency [6] | Potency [7] | Potency [8] | Potency [14] | Potency [12] | Potency [18] | Potency [19]
active: Potency [3] 18.7 µM

Cc1[nH]c(C=C2C(=O)Nc3ccccc32)c(C)c1CCC(=O)O
active: Potency [1] 23.5 µM | Potency [3] 2.96 µM | Potency [4] 3.72 µM | Potency [5] 18.7 µM | Potency [6] 4.18 µM | Potency [7] 10.5 µM | Potency [13] 5.9 µM | Potency [8] 5.9 µM | Potency [9] 9.35 µM | Potency [10] 11.8 µM | Potency [11] 11.8 µM | Potency [12] 7.43 µM | Potency [18] 0.0833 µM

C=C[C@@H]1CN2CCC1C[C@H]2[C@H](O)c1ccnc2ccc(OC)cc12 (stereo not given in full)
inactive: Potency [1] | Potency [2] | Potency [6] | Potency [13] | Potency [8] | Potency [15] | Potency [16] | Potency [19]

CC(C=CC=C(C)C=CC1=C(C)CCCC1(C)C)=CC=CC=C(C)C=CC=C(C)C=CC1=C(C)CCCC1(C)C
active: Potency [1] 9.35 µM | Potency [5] 14.8 µM | Potency [7] 16.6 µM | Potency [13] 11.8 µM | Potency [14] 13.2 µM | Potency [17] 14.8 µM | Potency [18] 5.9 µM
inactive: Potency [2] | Potency [8]

O=C(O)c1ccc(Nc2ncc3c(n2)-c2ccc(Cl)cc2C(c2c(F)cccc2F)=NC3)cc1
inactive: Potency [1] | Potency [13] | Potency [16]
active: Potency [2] 4.69 µM | Potency [4] 1.87 µM | Potency [5] 3.72 µM | Potency [6] 16.6 µM | Potency [7] 14.8 µM | Potency [8] 0.296 µM | Potency [10] 14.8 µM | Potency [11] 0.743 µM | Potency [12] 4.18 µM | Potency [18] 18.7 µM

O=C(O)C(=O)Nc1cccc(C2=NN=N[N]2)c1
inactive: Potency [1] | Potency [2] | Potency [4] | Potency [6] | Potency [7] | Potency [13] | Potency [8] | Potency [9] | Potency [15] | Potency [12]

COc1cc(C(=O)NC2CCN(C)CC2)ccc1Nc1ncc2c(n1)N(C1CCCC1)CCC(=O)N2C(C)C
active: Potency [1] 13.2 µM | Potency [2] 20.9 µM | Potency [3] 5.9 µM | Potency [4] 3.72 µM | Potency [5] 8.33 µM | Potency [6] 23.5 µM | Potency [7] 20.9 µM | Potency [9] 13.2 µM | Potency [10] 16.6 µM | Potency [11] 3.72 µM | Potency [12] 10.5 µM | Potency [18] 1.05 µM

C#C[C@]1(O)CC[C@@H]2[C@@H]3CCc4cc(O)ccc4[C@H]3CC[C@@]21C
active: Potency [1] 8.33 µM | Potency [2] 20.9 µM | Potency [4] 9.35 µM | Potency [6] 18.7 µM | Potency [7] 18.7 µM | Potency [13] 16.6 µM | Potency [8] 20.9 µM | Potency [9] 16.6 µM | Potency [10] 14.8 µM | Potency [14] 3.72 µM | Potency [12] 3.72 µM | Potency [18] 11.8 µM

CCOC(=O)[C@@H](N)Cc1ccc(-c2cc(O[C@H](c3ccc(Cl)cc3-n3ccc(C)n3)C(F)(F)F)nc(N)n2)cc1
active: Potency [1] 9.35 µM | Potency [2] 20.9 µM | Potency [3] 6.62 µM | Potency [4] 23.5 µM | Potency [5] 18.7 µM | Potency [6] 10.5 µM | Potency [7] 18.7 µM | Potency [13] 10.5 µM | Potency [8] 20.9 µM | Potency [9] 10.5 µM | Potency [14] 18.7 µM | Potency [15] 11.8 µM | Potency [12] 18.7 µM | Potency [16] 18.7 µM | Potency [18] 2.96 µM | Potency [19] 14.8 µM
